The whole screen tested about 57,000 sequences, of which about 4,300 (7.5%) were called active. No stated cut-off is given here; in the data, active = GI50 up to about 1.1 µM and inactive = higher. These entries were drawn from the full list. Measured potencies and affinities stand elsewhere.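 Five compound concentrations were applied to cells in 96-well plates for 48 hours; endpoints were derived by simple linear interpolation of the resulting dose-response curve. Here, GI50 denotes the concentration required for 50% inhibition of growth.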
system: HT-29; assay: NCI tumour cell line growth inhibition, 48 h

Substance	GI50
cis-Bis[[(trimethylsilyl)methyl]amino]tetrachloroplatinum(IV), CHEMBL2146191	4.11 µM
[Bis(aminomethyl)pentamethylenesilane]tetrachloropaltinum(IV), CHEMBL2146204	1.57 µM
[Bis(aminomethyl)tetramethylenesilane]tetrachloropaltinum(IV), CHEMBL2146189	4.9 µM
[Bis(aminomethyl)pentamethylenesilane]dichloropaltinum(II), CHEMBL2146202	3.19 µM
CISPLATIN, CHEMBL11359	7.93 µM
[Bis(aminomethyl)dimethylsilane]dichloroplatinum (II), CHEMBL2146201	18.1 µM
[Bis(aminomethyl)dimethylsilane]tetrachloroplatinum(IV), CHEMBL2146190	5.28 µM
[Bis(aminomethyl)ethylmethylsilane]tetrachloroplatinum(IV), CHEMBL2146192	1.57 µM
mu-(1,7-nanodiamine-N,N')bis-(cis-aminedichloroplatimum (II)), CHEMBL2146215	42.7 µM
[Bis(aminomethyl)tetramethylenesilane]dichloropaltinum(II), CHEMBL2146205	16.2 µM
[Bis(aminomethyl)diethylsilane]tetrachloroplatinum(IV), CHEMBL2146203	2.06 µM
